From PubChem BioAssay AID1159580 (chemical genetic matrix, 2015)
Screen size: about 5,500 compounds; about 2,000 (36%) were called active. Another 18% or so got no clear call; they are omitted. Rule as the data show it: active = normalized growth mostly below about 0.91 (no sharp cut-off); inconclusive = no clear call, values can overlap the other calls; inactive = mostly above about 0.92. Some of the results follow.

Test: chemical genetic growth profiling, strain panel (AID 1159580);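 also: tested at 20 µM; growth read once vehicle control cultures reached saturation at 30 °C; 1 = growth at the plate median or of vehicle wells; lower values mean less growth of the strain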
Details: growth OD

Measured: normalized growth

CN(C)CCN(Cc1ccccc1)c1ccccn1
inactive: S. cerevisiae deletion strains, locus YJR075W, strain HOC1, stronger effect = lower value 1.01 | S. cerevisiae deletion strains, locus YKL009W, strain mrt4, stronger effect = lower value 0.993 | S. cerevisiae deletion strains, locus YKL068W, stronger effect = lower value 0.969 | S. cerevisiae deletion strains, locus YKL085W, strain MDH1 (second series), stronger effect = lower value 0.978 | S. cerevisiae deletion strains, locus YKL085W, strain MDH1, stronger effect = lower value 0.978 | S. cerevisiae deletion strains, locus YKL160W, strain elf1, stronger effect = lower value 1.03 | S. cerevisiae deletion strains, locus YKL190W, strain CNB1, stronger effect = lower value 0.983 | S. cerevisiae deletion strains, locus YKR001C, strain vps1, stronger effect = lower value 0.994 | S. cerevisiae deletion strains, locus YKR026C, strain gcn3, stronger effect = lower value 1 | S. cerevisiae deletion strains, locus YKR091W, strain srl3, stronger effect = lower value 1.01 | S. cerevisiae deletion strains, locus YLL001W, strain dnm1, stronger effect = lower value 1.04 | S. cerevisiae deletion strains, locus YLL026W, stronger effect = lower value 1.02 | S. cerevisiae deletion strains, locus YLL041C, strain sdh2, stronger effect = lower value 1.01 | S. cerevisiae deletion strains, locus YLR027C, strain aat2, stronger effect = lower value 1.01 | S. cerevisiae deletion strains, locus YLR039C, strain RIC1, stronger effect = lower value 0.966 | S. cerevisiae deletion strains, locus YLR058C, strain SHM2, stronger effect = lower value 0.999 | S. cerevisiae deletion strains, locus YLR102C, strain apc9, stronger effect = lower value 0.986 | S. cerevisiae deletion strains, locus YLR113W, strain HOG1, stronger effect = lower value 0.909 | S. cerevisiae deletion strains, locus YLR221C, strain rsa3, stronger effect = lower value 0.988 | S. cerevisiae deletion strains, locus YLR258W, strain gsy2, stronger effect = lower value 1.01 | S. cerevisiae deletion strains, locus YLR262C, strain YPT6 (second series), stronger effect = lower value 1.02 | S. cerevisiae deletion strains, locus YLR262C, strain YPT6, stronger effect = lower value 1.01 | S. cerevisiae deletion strains, locus YLR268W, strain sec22, stronger effect = lower value 0.985 | S. cerevisiae deletion strains, locus YLR320W, strain mms22, stronger effect = lower value 1.01 | S. cerevisiae deletion strains, locus YLR330W, strain CHS5, stronger effect = lower value 0.999 | S. cerevisiae deletion strains, locus YLR342W, strain FKS1 (second series), stronger effect = lower value 1.04 | S. cerevisiae deletion strains, locus YLR342W, strain FKS1, stronger effect = lower value 1.02 | S. cerevisiae deletion strains, locus YLR357W, strain rsc2, stronger effect = lower value 1.03 | S. cerevisiae deletion strains, locus YLR370C, strain arc18, stronger effect = lower value 1.03 | S. cerevisiae deletion strains, locus YLR371W, strain rom2, stronger effect = lower value 0.976 | S. cerevisiae deletion strains, locus YLR384C, strain iki3, stronger effect = lower value 1.01 | S. cerevisiae deletion strains, locus YLR418C, strain cdc73, stronger effect = lower value 1.02 | S. cerevisiae deletion strains, locus YML016C, strain PPZ1, stronger effect = lower value 1.01 | S. cerevisiae deletion strains, locus YML032C, strain rad52, stronger effect = lower value 0.978 | S. cerevisiae deletion strains, locus YML120C, strain ndi1, stronger effect = lower value 1.02 | S. cerevisiae deletion strains, locus YML124C, strain tub3, stronger effect = lower value 0.988 | S. cerevisiae deletion strains, locus YMR058W, strain fet3, stronger effect = lower value 1.02 | S. cerevisiae deletion strains, locus YMR078C, strain ctf18, stronger effect = lower value 0.988 | S. cerevisiae deletion strains, locus YMR125W, strain sto1, stronger effect = lower value 1.02 | S. cerevisiae deletion strains, locus YMR129W, stronger effect = lower value 1 | S. cerevisiae deletion strains, locus YMR205C, strain PFK2, stronger effect = lower value 1.04 | S. cerevisiae deletion strains, locus YMR223W, strain ubp8, stronger effect = lower value 1.02 | S. cerevisiae deletion strains, locus YMR231W, strain pep5, stronger effect = lower value 1 | S. cerevisiae deletion strains, locus YMR263W, strain SAP30, stronger effect = lower value 0.976 | S. cerevisiae deletion strains, locus YMR307W, strain GAS1, stronger effect = lower value 1.06 | S. cerevisiae deletion strains, locus YNL067W, strain RPL9B, stronger effect = lower value 0.985 | S. cerevisiae deletion strains, locus YNL071W, strain lat1, stronger effect = lower value 1.01 | S. cerevisiae deletion strains, locus YNL128W, strain TEP1, stronger effect = lower value 0.987 | S. cerevisiae deletion strains, locus YNL153C, strain GIM3, stronger effect = lower value 0.995 | S. cerevisiae deletion strains, locus YNL183C, strain NPR1, stronger effect = lower value 0.942 | S. cerevisiae deletion strains, locus YNL209W, strain ssb2, stronger effect = lower value 1 | S. cerevisiae deletion strains, locus YNL233W, strain BNI4, stronger effect = lower value 1.01 | S. cerevisiae deletion strains, locus YNL248C, strain rpa49, stronger effect = lower value 1 | S. cerevisiae deletion strains, locus YNL250W, strain rad50, stronger effect = lower value 0.96 | S. cerevisiae deletion strains, locus YNL271C, strain bni1, stronger effect = lower value 0.953 | S. cerevisiae deletion strains, locus YNL298W, strain CLA4, stronger effect = lower value 0.994 | S. cerevisiae deletion strains, locus YNL307C, strain MCK1, stronger effect = lower value 0.989 | S. cerevisiae deletion strains, locus YNL322C, strain KRE1 (second series), stronger effect = lower value 1.02 | S. cerevisiae deletion strains, locus YNL322C, strain KRE1, stronger effect = lower value 0.987 | S. cerevisiae deletion strains, locus YNR049C, strain mso1, stronger effect = lower value 1.02 | S. cerevisiae deletion strains, locus YNR052C, strain pop2, stronger effect = lower value 0.986 | S. cerevisiae deletion strains, locus YOL006C, strain TOP1, stronger effect = lower value 1 | S. cerevisiae deletion strains, locus YOL012C, strain htz1 1.43 | S. cerevisiae deletion strains, locus YOL147C, strain pex11, stronger effect = lower value 0.978 | S. cerevisiae deletion strains, locus YOR001W, strain rrp6, stronger effect = lower value 1.04 | S. cerevisiae deletion strains, locus YOR061W, strain CKA2, stronger effect = lower value 0.996 | S. cerevisiae deletion strains, locus YOR069W, strain VPS5, stronger effect = lower value 1 | S. cerevisiae deletion strains, locus YOR070C, strain gyp1, stronger effect = lower value 0.999 | S. cerevisiae deletion strains, locus YOR080W, strain dia2, stronger effect = lower value 1.02 | S. cerevisiae deletion strains, locus YOR083W, strain WHI5, stronger effect = lower value 1.01 | S. cerevisiae deletion strains, locus YOR106W, strain vam3, stronger effect = lower value 1.05 | S. cerevisiae deletion strains, locus YOR136W, strain idh2, stronger effect = lower value 0.997 | S. cerevisiae deletion strains, locus YOR144C, strain elg1, stronger effect = lower value 0.98 | S. cerevisiae deletion strains, locus YOR184W, strain ser1, stronger effect = lower value 1 | S. cerevisiae deletion strains, locus YOR231W, strain MKK1, stronger effect = lower value 0.959 | S. cerevisiae deletion strains, locus YOR265W, strain rbl2, stronger effect = lower value 1 | S. cerevisiae deletion strains, locus YOR270C, strain vph1, stronger effect = lower value 1.02 | S. cerevisiae deletion strains, locus YOR290C, strain snf2, stronger effect = lower value 0.985 | S. cerevisiae deletion strains, locus YOR316C, strain cot1, stronger effect = lower value 0.991 | S. cerevisiae deletion strains, locus YPL051W, strain arl3, stronger effect = lower value 1.02 | S. cerevisiae deletion strains, locus YPL055C, strain LGE1, stronger effect = lower value 1.04 | S. cerevisiae deletion strains, locus YPL078C, strain atp4, stronger effect = lower value 1.04 | S. cerevisiae deletion strains, locus YPL106C, strain sse1, stronger effect = lower value 1.02 | S. cerevisiae deletion strains, locus YPL240C, strain hsp82, stronger effect = lower value 1.01 | S. cerevisiae deletion strains, locus YPL241C, strain CIN2, stronger effect = lower value 0.992 | S. cerevisiae deletion strains, locus YPL256C, strain CLN2, stronger effect = lower value 0.974 | S. cerevisiae deletion strains, locus YPR119W, strain clb2, stronger effect = lower value 0.988 | S. cerevisiae deletion strains, locus YPR141C, strain kar3, stronger effect = lower value 0.965 | S. cerevisiae deletion strains, locus YPR163C, strain tif3, stronger effect = lower value 0.982 | S. cerevisiae deletion strains, locus YPR167C, strain met16, stronger effect = lower value 0.973 | S. cerevisiae deletion strains, strain wtn01, stronger effect = lower value 0.989 | S. cerevisiae strains, strain wild type, stronger effect = lower value 0.999
